Data as given in PubChem BioAssay (NCI).
This is part of a sample that, as a whole, favours compounds with a hit. Of some 83,000 tested, about 20% had one in any assay.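 Each cell line was grown in a 96-well plate and treated with one concentration of compound for 48 hours. Values below 10 were considered active.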 Values without a mark were called inactive. Active and inactive are the calls of the source.

Experiments:
Experiment in all cases: NCI-60 one-dose screen, 48 h (100 = growth as untreated, 0 = no growth, -100 = all killed)
Settings in all cases: 10 µM unless noted
[1] = test system: RPMI-8226 leukemia
[2] = test system: OVCAR-8 ovarian
[3] = test system: OVCAR-5 ovarian
[4] = test system: OVCAR-4 ovarian
[5] = test system: SK-OV-3 ovarian
[6] = test system: IGROV1 ovarian
[7] = test system: OVCAR-3 ovarian
[8] = test system: HS 578T breast
[9] = test system: NCI/ADR-RES ovarian
[10] = test system: T-47D breast
[11] = test system: BT-549 breast
[12] = test system: MDA-MB-435 melanoma
[13] = test system: SW-620 colon
[14] = test system: MCF7 breast
[15] = test system: HCT-116 colon
[16] = test system: HCC-2998 colon
[17] = test system: KM12 colon
[18] = test system: SR leukemia

| SMILES | growth [1] | growth [2] | growth [3] | growth [4] | growth [5] | growth [6] | growth [7] | growth [8] | growth [9] | growth [10] | growth [11] | growth [12] | growth [13] | growth [14] | growth [15] | growth [16] | growth [17] | growth [18] |
| --- | --- | --- | --- | --- | --- | --- | --- | --- | --- | --- | --- | --- | --- | --- | --- | --- | --- | --- |
| C=C1CCC2C3(C)COC(c4cccc(Cl)c4)OC3CCC2(C)C1/C=C/C1=CCOC1=O (configuration not stated) | 51.8% | 71.5% | 84.3% | 53.7% | 78.1% | 88.9% | 76.9% | 96.1% | 44% | 27.7% | 55.9% | 79.4% | 78.4% | 42% | 28.9% | 39.9% | 74.3% | – |
| COc1cc2cc(COc3nccc(-c4ccc(Cl)cc4)n3)c(=O)[nH]c2cc1OC | -28.4% (active) | 81.3% | 96.7% | 82.5% | 89.9% | 79.6% | 90.4% | 67.3% | 84.2% | 85.5% | 86.4% | 65.6% | 36.5% | 46.3% | 53.4% | 11.7% | 76.2% | – |
| O=C(/C=C/c1ccc(B(O)O)cc1)/C=C/c1ccc(B(O)O)cc1 | – | – | 92.8% | – | 46.8% | -73.3% (active) | 27.8% | 4.54% (active) | 91.7% | 27% | -11.8% (active) | -46.6% (active) | -25.2% (active) | 3.78% (active) | -94.4% (active) | -77.1% (active) | -86.7% (active) | 8.8% (active) |
| CC(=O)C1=C(O)C=C2Oc3c(C(=O)/C=C/c4c(Cl)cccc4Cl)c(O)c(C)c(O)c3[C@]2(C)C1=O | – | -18.9% (active) | -3.17% (active) | 7.41% (active) | -30.9% (active) | -8.78% (active) | -30.6% (active) | -18.1% (active) | – | -20.2% (active) | -28.9% (active) | -11.6% (active) | 5.36% (active) | -11.2% (active) | -26.8% (active) | -59.6% (active) | -12.1% (active) | -31% (active) |
| O=C(COCc1c(-c2ccccc2)no[n+]1[O-])Nc1ccc(C(=O)/C=C/c2ccc3c(c2)OCO3)cc1 | 74.2% | 87.5% | 99.4% | 114% | 112% | 95.2% | 113% | 101% | 106% | 94.1% | 96% | 95.3% | 105% | 92.2% | 73.1% | 102% | 104% | – |
| COc1ccc(-c2cc(NC(=O)Nc3ccc(O)cc3)no2)cc1 | 82.1% | 90.1% | 82.9% | 76.7% | 111% | 68.2% | 87.4% | 89.3% | 67.8% | 70.5% | 64.5% | 67.6% | 76.3% | 70.2% | 90% | 82.7% | 20.8% | – |
| O=c1c2c3c(sc2n2c(CCl)nnc2n1Cc1ccccc1)CCCC3 | – | 7.48% (active) | -58.9% (active) | -99.3% (active) | 103% | -42.9% (active) | -98.4% (active) | -36.1% (active) | 19% | – | -93.5% (active) | -64.5% (active) | -82.9% (active) | -79.9% (active) | -56.2% (active) | -69.3% (active) | -69.6% (active) | -33.9% (active) |
| COc1ccc(-c2nn(-c3ccccc3)cc2/C=C/C(=O)OCc2cn(-c3ccc(F)c(Cl)c3)nn2)cc1 | – | 80.1% | 106% | 66.9% | 85.3% | 86.2% | 68.2% | 88% | 73.9% | 48.3% | 101% | 65.3% | 100% | 71% | 84.8% | 98.7% | 93.9% | 88.3% |
| Nc1cccc(NC(=O)C(=O)Nc2cccc(N)c2)c1 | – | – | 94.5% | 126% | 117% | 75.7% | 101% | 89.8% | 93.1% | 105% | 127% | 102% | 95.5% | 100% | 80.2% | 105% | 98.7% | 115% |
| CC(C)c1c(C(=O)Nc2ccccc2)c(-c2ccccc2)c(-c2ccc(F)cc2)n1CC[C@@H]1CC=CC(=O)O1 | -25.9% (active) | -19.9% (active) | 57.1% | 19.8% | 31.6% | -27.5% (active) | -73.3% (active) | 18.1% | -1.87% (active) | 17.1% | -30.6% (active) | 2.54% (active) | -45.1% (active) | -22.8% (active) | -62.5% (active) | -69.8% (active) | -60.7% (active) | – |
| COc1ccc(-n2c(C)nc3c(c(C)nn3-c3ccccc3)c2=O)cc1 | 5.55% (active) | 6.61% (active) | 30.6% | 36.8% | 45.1% | 20.3% | -32.6% (active) | 21.6% | -12.9% (active) | 55.9% | 9.9% (active) | 4.94% (active) | 23.1% | 11.5% | 3.27% (active) | 16.6% | 11.3% | – |
| CC1(C)CC(=O)C(c2c(-c3ccccc3)[nH]c3[nH]c(=S)[nH]c(=O)c23)=C(O)C1 | 101% | 100% | 98.4% | 114% | 114% | 132% | 124% | 123% | 108% | 98.1% | 106% | 90.8% | 104% | 99.6% | 102% | 108% | 118% | – |
| COc1ccc2nc3cc(Cl)ccc3c(N3CCN(c4nccc(Nc5ccc(Cl)cc5)n4)CC3)c2c1 | – | 80.7% | 90.6% | 60.7% | 88.4% | 83.1% | 49.5% | 84.3% | 80.7% | 32.2% | – | 78.7% | 73.7% | 41.6% | 12% | 92.3% | 62.3% | 30.4% |
| Nc1c(C(=O)Nc2ccccc2Cl)sc2nc3c(cc12)CCCCCC3 | – | 48.8% | 60.9% | – | 43.9% | 25.9% | 21.5% | 17.3% | 35% | 41.4% | 39.8% | -16.1% (active) | 34.3% | 13.8% | 19.2% | 33% | 29.2% | 13.2% |
| Cc1cc(N/N=C/c2nc(-c3ccc(Cl)cc3)oc2C)c2cc(Br)ccc2n1 | – | – | 96.1% | -83% (active) | 104% | 63.3% | -21.2% (active) | 78.6% | 14.7% | 74.5% | 94% | -38.8% (active) | -65.4% (active) | -77.8% (active) | 4.35% (active) | 89.9% | 55.3% | 4.22% (active) |
| CCCCCn1cnc2c(=S)nc[nH]c21 | – | 118% | 121% | 86.5% | 98.7% | 116% | 124% | 101% | 113% | 90.8% | – | 105% | 97.8% | 98.4% | 106% | 122% | 109% | 112% |
| C[C@H](CCC(=O)O)[C@H]1CC[C@H]2[C@@H]3CC[C@@H]4/C(=C\c5ccco5)C(=O)/C(=C\c5ccco5)C[C@]4(C)[C@H]3CC[C@]12C | 3.68% (active) | 70.6% | 113% | 80% | 121% | 93% | 24.6% | 69.3% | 80% | 55.6% | 52.9% | 37.1% | 27.4% | 32.5% | 21.8% | 92.8% | 74.5% | – |
| O=C(Cn1cc(CN2C(=O)c3ccccc3S2(=O)=O)nn1)Nc1ccc([N+](=O)[O-])cc1Cl | 107% | 95.3% | 113% | 115% | 73.5% | 103% | 105% | 92.9% | 89.3% | 76.9% | 103% | 103% | 98.1% | 83% | 103% | 98.4% | 93.8% | – |
